Common to all, as to assay: NCI-60 one-dose screen, 48 h (100 = growth as untreated, 0 = no growth, -100 = all killed)
Conditions in all cases: 10 µM unless noted

The test system of assay [1] is NCI-H23 lung.
Assay [2] has as its system NCI-H226 lung.
For assay [3], the system named is NCI-H322M lung.
In assay [4] the test system is HOP-62 NSCLC.
Assay [5] concerns NCI-H460 lung.
In assay [6] the test system is HOP-92 NSCLC.
Assay [7] relates to NCI-H522 lung.
Assay [8] relates to A549/ATCC NSCLC.
The subject of assay [9] is 786-0 renal.

The panel holds about 83,000 compounds, 20% with a hit somewhere; the sample as a whole holds those more often.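 Interpretation: 100, growth as untreated; towards 0, rising growth inhibition; 0, no net growth; 0 to -100, cell death. Compounds scoring below 10 were considered active.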 A number with no mark means an inactive call. Active and inactive are the calls of the source.

Consider `O=C(NCCOCCOCCOCCNC(=O)c1cc2c(o1)C(=O)c1ccccc1C2=O)NC12CC3CC(CC(C3)C1)C2`, for which the growth in [1] is -45.7% (active); in assay [2], -80.4% (active); in assay [3] it was -59.5% (active); in assay [4] it was -58% (active); in assay [5], -71% (active); in [6] it was 43.5%. For the same molecule, the growth was -27.7% (active) in [7], -47.6% (active) in assay [8] and 3.51% (active) in [9].

Take `Cc1cn(C2CCCCC2)c(=O)[nH]c1=O`: the growth in assay [1] was 115%; in [2], 101%; in assay [3] it was 129%; in assay [4], 109%; in [5], 117%; in assay [6], 97.4%. Further, the growth in assay [7] was 97.8%; in [8], 101%; in assay [9] it was 107%.

With `CNC(=O)c1c(NC(=O)c2ccc(C(C)(C)C)cc2)sc2c1CCC(=O)C2`, the growth in assay [1] was 6.65% (active); in [2], -2.45% (active); in assay [3], 35.4%; in assay [4], 17%; in assay [5], 1.8% (active); in assay [6], -22.3% (active). Also, the growth is -37% (active) in [7], 15.8% in [8] and 29.3% in assay [9].

`N#Cc1c(Oc2ccc([N+](=O)[O-])cc2)nc2sc3cc(Cl)ccc3n2c1=N`: the growth in assay [1] was 73.7%; in assay [2], 56.8%; in [3], 98.2%; in [4] it was 107%; in [5] it was 96.5%; in [6] it was 83.7%. In addition, the growth was 93.7% in [7], 72.9% in assay [8] and 64.3% in [9].

For `O=C1CSC(c2ccccc2O)N1c1nnc(Cn2cnnc2)o1` (stereo unspecified), the growth in assay [1] is 77.3%; in assay [2], 78.5%; in assay [3], 87.3%; in [4] it was 78.7%; in assay [5] it was 86.9%; in assay [6], 53.9%. Also, the figures for the growth in [7], in [8] and in assay [9] were 98.1%, 97.7% and 25.8%, respectively.

As for `N#Cc1c(NC(=O)c2cccc(C(F)(F)F)c2)sc2c1CCC(=O)C2`, the growth in [1] was 0.847% (active); in assay [2] it was 13.6%; in [3] it was 66.1%; in assay [4] it was 4.66% (active); in [5], 3.47% (active); in [6] it was -28.5% (active). The results for the growth in [7], in assay [8] and in [9] were -15.2% (active), 14.6% and 13.1%, respectively.

As for `CC(C)CCC[C@@H](C)[C@H]1CCC2C3=CCC4C(=O)C=CC(=O)C4C3CC[C@@]21C` (stereo partly specified), the growth was 8.4% (active) in assay [1]; 42% in assay [2]; 42.6% in [3]; 12.1% in assay [4]; 2.88% (active) in [5]; -28.9% (active) in [6]. Further, the figures for the growth in assay [7], in [8] and in assay [9] were -46.1% (active), 8.75% (active) and -5.66% (active), respectively.

With `COC(=O)CCCNC(=O)C(=O)c1c(O)c(O)c(C(C)C)c2cc(C)c(-c3c(C)cc4c(C(C)C)c(O)c(O)c(C(=O)C(=O)NCCCC(=O)OC)c4c3O)c(O)c12`, the growth is 11.8% in assay [1]; -17.2% (active) in assay [2]; 29.6% in assay [3]; 13% in [4]; 0.963% (active) in [5]; -0.407% (active) in [6]. Further, the growth in assay [7] is -38.9% (active); in assay [8], -6.82% (active); in [9], 4.56% (active).

For the molecule `O=[N+]([O-])c1ccc(-c2cc3c(Nc4ccc(Cl)c(C(F)(F)F)c4)ncnc3s2)cc1`, the growth was -6.97% (active) in assay [1]; 20.1% in [2]; 20.9% in assay [3]; 20.8% in [4]; 4.13% (active) in assay [5]; -14.3% (active) in [6]. Also, the growth in [7] is -1.24% (active); in assay [8], 10.1%; in assay [9], 19.2%.

In the case of `CCCn1nc(-c2ccccc2)c2c(-c3ccccc3)onc2c1=O`, the growth in [1] is 85.6%; in assay [2], 87.5%; in assay [3], 95.4%; in assay [4], 74.2%; in assay [5], 98.1%; in assay [6] it was 75.6%. For the same molecule, the figures for the growth in [7], in assay [8] and in [9] were 62.6%, 89% and 94.1%, respectively.

For the molecule `CC(C)(C)CC(C)(C)Nc1c(-c2ccc(-c3ccccc3)cc2)nc2cnccn12`, the growth is 91.5% in assay [1]; 87.4% in assay [2]; 81.5% in [3]; 79.9% in [4]; 80% in [5]; 93.3% in assay [6]. The results for the growth in assay [7], in assay [8] and in [9] were 37.5%, 56.4% and 80.6%, respectively.

As for `COc1ccc(-c2cc(-c3cc(OC)ccc3O)[nH]c(=O)c2C#N)cc1`, the growth was 59.1% in assay [1]; 73.8% in assay [2]; 94.5% in [3]; 53.2% in assay [4]; 41.6% in assay [5]; 31.6% in assay [6]. The growth was 15.4% in assay [7], 79.9% in assay [8] and 57.3% in [9].

Turning to `COC(=O)c1ccc(CSc2nnc(-c3ccncc3)o2)cc1`, the growth in assay [1] was 105%; in assay [2], 102%; in assay [3], 93.4%; in assay [4], 92.4%; in [5], 108%; in assay [6], 108%. The results for the growth in assay [7], in assay [8] and in assay [9] were 86.3%, 99.9% and 100%, respectively.

In the case of `Cc1cc(N(CCCNc2ccnc3cc(Cl)ccc23)Cc2ccccn2)nc(N2CCCC2)n1`, the growth is 78.3% in [1]; 89.6% in [2]; 75.9% in assay [3]; 68.4% in assay [4]; 66.4% in assay [5]; 59.7% in assay [6]. Besides, the growth in assay [7] was 88%; in assay [8], 70.8%; in assay [9] it was 73.5%.

The values above are taken from PubChem BioAssay (NCI).
